PrP 5UTR inh = suppresses PrP 5' UTR mRNA reporter expression; inhibition, % (concentration not given with the values); cell-based PrP 5' UTR mRNA reporter, plate reader; actives 0.35% (n = 340,000); in the data active = inhibition above about 52%; also: 0 = median of the neutral control wells
3CLpro inhibitor = SARS-CoV 3CLpro protease inhibition | recombinant SARS-CoV 3CLpro, quenched FRET peptide cleavage | inhibition, % at 6 µM | actives 0.14% (n = 290,000); in the data active = inhibition above about 12%
PrPC surface inh = reduces human prion protein on the cell surface; AID 720596; actives 0.43% (n = 370,000); P04156; inhibition, % at 13.8 µM; cell surface PrPC, TR-FRET read-out; in the data active = inhibition above about 24%; also: 0% = median of the test wells and 100% = reference compound wells
CCHF vOTU inh-1 = blocks the CCHF virus ovarian tumor domain protease | inhibition, % at 11.5 µM | CCHFV vOTU protease, Pep-AMC fluorescence | actives 0.55% (n = 370,000); also: 0% = vehicle wells with enzyme and 100% = no enzyme wells
CCHF vOTU inh-2 = CCHFV vOTU protease inhibition, confirmation | shares compounds with CCHF vOTU inh-1 | Recombinant CCHFV vOTU, Pep-AMC fluorescence | inhibition, % at 11.5 µM | actives 17% (n = 1,900) | AID 686976
PrPC confirm = cell surface PrPC inhibition, TR-FRET confirmation; inhibition, % at 13.8 µM; AID 743200; cell surface PrPC level; actives 65% (n = 1,500); shares compounds with PrPC surface inh; in the data active = inhibition above about 25%
LD9 cytotox = kills or reduces viability of LD9 cells in PrPc counter-screen | shares compounds with PrPC surface inh | LD9 cells cytotoxicity, luminescence viability | inhibition, % at 13.8 µM | actives 29% (n = 1,500) | AID 743201; in the data active = inhibition above about 9.5%
Numbers without * were called inactive; · = no result shown. Hits are enriched below; roughly 1.3% of the tested compounds scored in any of these assays. Rule as the data show it, unless noted: active = inhibition above about 30%; inactive = the rest.

SMILES | PrP 5UTR inh | 3CLpro inhibitor | PrPC surface inh | CCHF vOTU inh-1 | CCHF vOTU inh-2 | others
CCN(C(=O)c1cc2cc(OC)ccc2oc1=O)c1cccc(C)c1 | -23 | 3 | -8 | -2 | ·
CCCCNC(=O)c1nc(C2CCN(S(=O)(=O)c3ccc(Cl)cc3)CC2)oc1-c1ccccc1 | · | · | -9 | -8 | ·
COc1ccc(OC)c(CC(NC(C)=O)C(=O)NC2CCN(C(=O)c3cccc(C)c3)CC2)c1 (stereo unspecified) | -13 | -2 | -5 | 5 | ·
Cc1ccc(C2(C)NC(=O)N(CC(=O)N3CCN(S(=O)(=O)c4ccc(Cl)s4)CC3)C2=O)cc1 (stereo unspecified) | -4 | · | -6 | -4 | ·
Cc1ccc(C)c(N2CCN(C(C(=O)NC3CCCC3)c3ccco3)CC2)c1 (stereo unspecified) | · | · | 0 | 18 | ·
CC(C)(C)c1ccc(NC(=O)Nc2ccc3ccccc3n2)cc1 | -40 | 2 | 4 | -10 | ·
CC(C)CC(=O)NC(=S)Nc1ccccc1N1CCCC1 | -17 | -1 | 1 | 31* | 12
CC(C)c1ccc(OCC(=O)Nc2cccc(C(=O)Nc3ccccc3C(=O)O)c2)cc1 | -38 | 10 | 7 | 31* | -11
CCCc1nc(SCC(=O)Nc2ccc(N3CCOCC3)cc2)c2ccccc2n1 | -4 | -1 | 18 | -5 | ·
CCc1nnc(N/N=C/c2ccc(O)c(OC)c2)n1N | -5 | -2 | 1 | 77* | -2
CC1=C(C(=O)N(C)C)CC(CC(=O)NC(c2ccccc2)c2ccccc2)C(=O)N1Cc1ccc(F)cc1 (stereo unspecified) | · | · | -4 | 34* | -15
O=C(O)c1ccc(NC2=C/C(=N/S(=O)(=O)c3ccccc3)c3ccccc3C2=O)cc1 | -11 | 9 | -35 | 108* | 113*
COc1ccnc2c1c(=O)n(Cc1cccc(Cl)c1)c(=O)n2C | -8 | -2 | -5 | 16 | ·
CSc1ccc(-c2nc(CN3CCCCC3c3cccnc3)c(C)o2)cc1 (stereo unspecified) | -24 | 0 | 4 | 32* | -18
C[C@@H]1CCCCO[C@@H](CN(C)C(=O)Nc2ccccc2)[C@@H](C)CN([C@H](C)CO)C(=O)c2cc(N(C)C)ccc2O1 | · | · | 9 | 31* | -19
CN1OC(Cn2cc(C#N)c(=O)n(C)c2=O)CC1c1ccccc1 (stereo unspecified) | -15 | -3 | 25* | -7 | · | PrPC confirm=4;LD9 cytotox=1
CCCCCCCCCCCCCCCC[n+]1cccc2ccccc21 | 10 | 7 | 40* | 44* | 70* | PrPC confirm=51*;LD9 cytotox=55*
O=c1sc(/C=N/Nc2ccccc2)c(Cl)n1Cc1ccccc1 | -56 | 3 | 1 | 1 | ·
O=S(=O)(Nc1ccc(O)c2ccccc12)c1cccs1 | -22 | 1 | -13 | 108* | -1
O=S(=O)(c1ccccc1)N(CC(F)(F)F)c1ccc(C(O)(C(F)(F)F)C(F)(F)F)cc1 | · | · | 33* | 34* | 0 | PrPC confirm=14;LD9 cytotox=-3
CCOc1ncccc1C(=O)Nc1ccc(S(=O)(=O)N2CCCC2)cc1 | -29 | -1 | 1 | -6 | ·
O=C1C(=O)N(CCCn2ccnc2)C(c2ccc(Cl)cc2)/C1=C(\O)c1ccc2c(c1)OCCO2 (stereo unspecified) | -12 | -5 | 32* | 48* | -12 | PrPC confirm=12;LD9 cytotox=-4
O=C(c1ccc(S(=O)(=O)c2ccccc2Cl)c([N+](=O)[O-])c1)N1CCCCCC1 | -22 | -2 | -7 | -6 | ·
COC(=O)C1=C(C)N(Cc2ccc(C(F)(F)F)cc2)C(=NCc2ccc(OC)cc2)NC1c1ccccc1 (stereo unspecified) | · | · | -12 | 30* | -1
COC(=O)C1=C(C)N(Cc2ccc(C(F)(F)F)cc2)C(=NCc2ccccc2)NC1c1ccc(Cl)cc1 (stereo unspecified) | · | · | 1 | 6 | ·
SMILES | PrP 5UTR inh | 3CLpro inhibitor | PrPC surface inh | CCHF vOTU inh-1 | CCHF vOTU inh-2 | others
C=CCOc1c(Cl)cc(CNc2ccc(C)c(Cl)c2)cc1OC | · | 7 | · | · | ·
CCN(c1cccc(C(F)(F)F)c1)S(=O)(=O)c1ccc2c(c1)CCN2C(C)=O | -2 | 7 | 80* | 42* | 2 | PrPC confirm=18;LD9 cytotox=-4
O=[N+]([O-])c1ccc(Sc2nccn2Cc2ccccc2)cc1 | -9 | -6 | -5 | 16 | ·
CC(C)Cc1ccc(C(C)C(=O)Nc2ccc(O)cc2)cc1 (stereo unspecified) | -3 | 3 | 28* | 30* | 2 | PrPC confirm=21;LD9 cytotox=0
CC(=O)Nc1ccc(S(=O)(=O)NC2=C(N3CCN(c4ccc(F)cc4)CC3)C(=O)c3ccccc3C2=O)cc1 | -35 | 3 | -47 | 77* | 69*
Cc1ccc([C@H]2C(C(=O)O)=CC[C@@H](c3ccc(Cl)c(Cl)c3)N2S(=O)(=O)c2ccc(C)cc2)cc1 | -20 | · | 7 | 40* | 11
CCCNS(=O)(=O)c1ccc(Oc2ncc(C(F)(F)F)cc2Cl)cc1 | -22 | 2 | 10 | 31* | -2
Cc1ccc2c(c1)[C@H]1[C@H](CO2)[C@H](c2ccccc2)[C@]2(C)C(=O)Nc3cc(F)c(F)cc3C(=O)N12 | -5 | · | 29* | 11 | · | PrPC confirm=19;LD9 cytotox=-6
O=C1C=CC(=O)c2c(O)c(CO)c(CO)c(O)c21 | -5 | · | -18 | 78* | 69*
CC(NC(=O)c1ccc(Cl)c(Cl)c1)c1ccc(-c2ccccc2)cc1 (stereo unspecified) | -6 | -2 | 4 | 2 | ·
CC(=O)c1cccc(NC(=O)CSc2ccc(-c3sc(C)nc3C)nn2)c1 | -5 | 4 | -1 | -12 | ·
C=CCN(CC=C)C(=S)Nc1ccc2nsnc2c1 | -25 | 6 | -35 | 51* | 87*
O=C(c1ccc(S(=O)(=O)N2CCCCC2)cc1)N1CCc2ccccc2C1 | -2 | 0 | 2 | -15 | ·
Nc1ccc2c(c1)C(=O)C(=O)c1ccccc1-2 | -37 | -2 | 64* | 101* | 97* | PrPC confirm=61*;LD9 cytotox=99*
CC1OC(CC(=O)O)CC2=C1C(=O)c1c(O)cccc1C2=O (stereo unspecified) | 46 | · | 71* | 93* | 98* | PrPC confirm=86*;LD9 cytotox=98*
COc1ccc(NC(=S)Nc2ccc3nsnc3c2)cc1 | -25 | 8 | -2 | 118* | 100*
O=C(CC(c1ccccc1)c1ccccc1O)NCc1ccccc1 (stereo unspecified) | -31 | 3 | -3 | 6 | ·
CCCCCCCCCCCCCCCC[n+]1ccccc1 | 10 | · | 28* | 38* | 37* | PrPC confirm=39*;LD9 cytotox=36*
Oc1c(CN2CCCCC2)cc(Br)c2cccnc12 | 23 | -2 | 32* | 70* | -7 | PrPC confirm=4;LD9 cytotox=16*
CC1=C(C(=O)N(C(C)C)C(C)C)CC(CC(=O)NCc2cccc3ccccc23)C(=O)N1Cc1ccc(C(C)(C)C)cc1 (stereo unspecified) | · | · | 5 | 33* | 15
O=C(N1CCc2cc(S(=O)(=O)NC[C@H]3O[C@@H](n4ccc(=O)[nH]c4=O)[C@H](O)[C@@H]3O)ccc2C1)C(F)(F)F | 3 | · | -1 | -2 | ·
